From PubChem
RGS12 GoLoco inh: inhibitors of human Gai1-RGS12 GoLoco interaction (red fluorophore). P63096. Gai1:RGS12 GoLoco peptide FP, rhodamine, 10 min. Potency, µM (top dose mostly 61.6 µM), for inactives: top-dose activity, negative = inhibition, usual class: inhibitors. actives 0.44% (n = 230,000). AID 880; active means well fitted inhibition curve with a large enough effect, not every such curve was filed as active; inactive means no such curve, though single readings can be large or run the other way; further: potency means the concentration at half of the fitted maximal effect; on the % scale 0 is the no-effect control and ±100 the full control effect; nearly all actives have a fitted effect of over 30% in size
HPGD inh: HPGD (human) dehydrogenase inhibition | actives 4.3% (n = 150,000) | Potency, µM, inactives show top-dose activity change, negative = inhibition, most hits filed as inhibitors | purified HPGD, NADH fluorescence kinetic, PGE2 substrate; further: potency means the concentration at half of the fitted maximal effect; on the % scale 0 is the no-effect control and ±100 the full control effect
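NADH formation kinetics: reaction with 30 uM PGE2 and 1 mM NAD+ (final), 20 nM enzyme, Tris-HCl pH 8 with Tween 20, after 15 min compound preincubation at room temperature. Fluorescence change, last versus first of five reads.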
PNC assembly inh: inhibitors of perinucleolar compartment assembly. AID 2417. activity change (PNC), negative = inhibition, % at 10 µM. actives 3.1% (n = 140,000). PC3M PTB-GFP, PNC prevalence imaging, 16 h; stronger effect = lower value;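 active means readout at or below -70, meaning at least 70% loss of cells showing the perinucleolar compartment, a nuclear body marking cancer cells; inconclusive means readout between -30 and a set limit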;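 further: plate controls were DMSO wells for no effect and camptothecin positive control wells for full effect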
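Compounds are pinned in duplicate onto adhered PC3M cells stably expressing GFP-tagged PTB and incubated 16 h at 37 C. Cells are then fixed, nuclei stained with Hoechst, and PNC-positive cells counted.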
HTT ATP protect: cytoprotection in Huntington HTT-Q103 PC12 cell model; AID 1471; actives 0.14% (n = 230,000); PC12 HTT-Q103 induced, cytoprotection, ATP luminescence, 40 h; Potency, µM (top dose mostly 56.4 µM), for the others: cytoprotection (ATP increase), usual class: activators; active means well fitted curve in the direction sought with a large enough effect; inconclusive means small, poorly fitted or top-dose-only effect, or another doubt; inactive means no such curve, though single readings can be large; an effect the other way counts as inactive or inconclusive; further: potency means the concentration at half of the fitted maximal effect; % of control where 0% means no effect; nearly all actives have a fitted effect of over 45% in size
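Rat PC12, Q103 Htt exon1-GFP fusion, ecdysone promoter; tebufenozide inducer 100 nM final; compound titration; qHTS, 1500 cells/well; ATPlite luminescent read.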
ALDH1A1 block: inhibitors of human aldehyde dehydrogenase 1A1. P00352. Purified ALDH1A1, NADH fluorescence, propionaldehyde substrate. Potency, µM (series often up to 75.3 µM), inactives show at the top dose activity, negative = inhibition, actives largely listed as inhibitors. actives 7.3% (n = 220,000). AID 1030;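 further: potency means the concentration at half of the fitted maximal effect; plate controls were no enzyme wells and a reference inhibitor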
Target sequence (P00352 whole entry, looked up): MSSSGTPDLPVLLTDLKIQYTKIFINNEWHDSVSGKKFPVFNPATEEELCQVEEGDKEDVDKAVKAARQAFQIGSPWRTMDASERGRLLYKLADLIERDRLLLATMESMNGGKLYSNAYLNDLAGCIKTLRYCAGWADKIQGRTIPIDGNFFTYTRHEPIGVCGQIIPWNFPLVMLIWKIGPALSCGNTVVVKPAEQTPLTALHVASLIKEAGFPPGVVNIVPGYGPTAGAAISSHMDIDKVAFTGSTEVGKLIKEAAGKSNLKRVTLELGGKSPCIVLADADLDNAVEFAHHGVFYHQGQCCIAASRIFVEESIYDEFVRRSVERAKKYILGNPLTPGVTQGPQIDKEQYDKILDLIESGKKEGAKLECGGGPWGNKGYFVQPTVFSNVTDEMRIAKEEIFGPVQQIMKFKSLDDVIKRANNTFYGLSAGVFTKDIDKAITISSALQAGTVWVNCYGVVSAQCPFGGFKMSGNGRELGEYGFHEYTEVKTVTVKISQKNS
HttQ103 aggreg: mutant huntingtin aggregation inhibition; PC12 HttQ103-GFP aggregates, Acumen cytometry, 40 h; Potency, µM (series often up to 46.1 µM), inactives show top-dose activity change, negative = inhibition, most hits filed as inhibitors; actives 1.1% (n = 220,000); active means well fitted curve in the direction sought with a large enough effect; inconclusive means small, poorly fitted or top-dose-only effect, or another doubt; inactive means no such curve, though single readings can be large; an effect the other way counts as inactive or inconclusive; further: potency means the concentration at half of the fitted maximal effect; on the % scale 0 is the no-effect control and ±100 the full control effect; nearly all actives have a fitted effect of over 60% in size
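Aggregates are detected as GFP objects 1–25 µm with signal 6 STDEV over background in lysates of induced PC12 cells. These carry Huntingtin exon 1 with 103 glutamines fused to GFP under an ecdysone promoter; compounds titrated.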
The depositor's hits bear a star; ? = inconclusive; . = not tested or not shown; [ ] = remark or other dose. Hits are enriched below; roughly 11% of the tested compounds scored in any of these assays. Unless noted, the call rests on the fitted dose curve; in most records, active means well fitted inhibition curve with a large enough effect (not every such curve was filed as active); inconclusive means small, poorly fitted or top-dose-only effect, or another doubt; inactive means no such curve, though single readings can be large or run the other way.

SMILES	RGS12 GoLoco inh	HPGD inh	PNC assembly inh	HTT ATP protect	ALDH1A1 block	HttQ103 aggreg
CSc1ccc(S(=O)(=O)NCCOc2ccccc2C)cc1	49%	-20%	23	9%	13µM*	-3%
CCOC(=O)CCS(=O)(=O)c1nc(-c2ccccc2)cc(C(F)(F)F)n1	-4%	16µM*	-8	1%[0.074 µM]	-19%	24%
Cc1cc(C(=O)CSC(=S)SC(C)(C)C)ccc1Cl	2%[14.2 µM]	-11%	.	-3%[10 µM]	3%[13.5 µM]	.
COC(=O)C1=CN(c2ccc(OC)cc2)C=C(C(=O)OC)C1c1ccc(C)c([N+](=O)[O-])c1	1%	-2%	14	-5%[10 µM]	-2%	-11%
Cc1ccc(C2/C(=C(/O)c3ccccc3)C(=O)C(=O)N2CCN2CCOCC2)o1 (stereo not given)	1%	-2%	58	0%	?	9%
COc1ccc(CNC(=O)CSc2nnnn2-c2ccccc2)cc1	-4%	-10%	?	-3%	11µM*	-11%
COc1c2c(c(C(=O)/C=C/C(C)=C/c3ccccc3)c3c1OCO3)CCN(C)C2	6%	-2%	.	23%	12%	.
CCOC(=O)C1=C(NC#N)OC(C)=C(C)C1c1ccc(O)cc1 (stereo not given)	16%	-29%	?	5%[0.074 µM]	22µM*	3%
CCOC(=O)c1ccc(N2C(=O)CC(N3CCN(C(=O)c4ccco4)CC3)C2=O)cc1 (stereo not given)	-1%	1%	-15	0%	?	-3%
N#Cc1c(NC(=O)Cn2c(=O)oc3ccccc32)oc(-c2ccccc2)c1-c1ccccc1	18%	?	28	9%	13µM*	20µM*
CCOc1ccc2c(c1)c1nnc(SCC(=O)N3CCC(C)CC3)nc1n2C	3%	3.5µM*	?	-6%	?	5%
CCc1nc2ccccc2c(C(=O)OCC(=O)C(C)(C)C)c1C	7%	.	.	-42%	-6%	-7%
CCC(C)(C)n1nnnc1CN1CCN(C(c2ccccc2)c2ccccc2)CC1	-10%	-12%	162	11%[10 µM]	25µM*	14µM*
O=C(NN1C(=O)c2ccccc2NC1c1ccc([N+](=O)[O-])o1)c1ccc(Br)cc1 (stereo not given)	8%	.	.	6.3µM*	3%	?
CCOC(=O)c1ccc(NC(=O)Nc2cc(C)cc(C)n2)cc1	9%	.	.	.	-2%	15%
CCN(CC)S(=O)(=O)c1cccc(NC(=O)/C=C/c2cccc([N+](=O)[O-])c2)c1	14%	-12%	7	26%[10 µM]	7.9µM*	-17%
Cc1cccc(-n2c(C)cc(C=C3C(=O)c4ccccc4C3=O)c2C)c1	-13%	-14%	-85*	5%	1.6µM*	2%
[Cu].[O-]/N=C1/C(=[OH+])Nc2ccccc21.[O-]Nc1c(O)[nH]c2ccccc12	.	.	.	-4%[10 µM]	.	.
CCOC(=O)CNC=C(C(=O)OCC)C(=O)OCC	-7%	-14%	-96*	21%[10 µM]	0%	16%
CCCn1c(SCC(=O)Nc2nc3ccccc3s2)nc2c1c(=O)n(C)c(=O)n2C	10%	-4%	-111*	-34%	?	-10%
Nc1nc(Nc2ccccc2)nc2c1ncn2[C@@H]1O[C@H](CO)[C@H](O)[C@H]1O	8%	-12%	.	.	-7%	.
Cc1ccc(C(=O)N/N=C/c2cc(C)n(-c3ccc(Br)cc3)c2C)cc1[N+](=O)[O-]	-13%	?	11	8%	10µM*	16%
O=S(=O)(N/N=C/c1ccc2c(c1)OCCO2)c1ccc(Cl)cc1	-2%	-16%	?	2%	-6%	3%
Cc1ccc(C)c(NC(=O)COc2cccc3c2CCN(Cc2ccccc2C)C3=O)c1	9%	-9%	-21	12%[10 µM]	?	6%
Cc1ccc(/C=N/n2c(C3CCCCC3)n[nH]c2=S)o1	0%	28µM*	57	8%[0.074 µM]	?	3%
SMILES	RGS12 GoLoco inh	HPGD inh	PNC assembly inh	HTT ATP protect	ALDH1A1 block	HttQ103 aggreg
CCOC(=O)c1cnc2c(C)c(Cl)ccc2c1Nc1ccc(S(=O)(=O)Nc2ncccn2)cc1	3%	-12%	3	.	6%	10%
COCCOC(=O)c1[nH]c2c(c1C)C(=O)CC(c1ccc(F)cc1)C2 (stereo not given)	4%	-6%	?	-36%	5%	-1%
CC1=CC(c2ccc(Cl)cc2)n2nc(NS(=O)(=O)c3ccc(C)cc3)nc2N1 (stereo not given)	2%	?	33	-5%	?	?
COC(=O)C1=C(C)NC(C)=C(C(=O)OC)C1c1ccc(NC(C)=O)cc1	8%	-20%	?	-24%[0.074 µM]	?	3.2µM*
COc1ccc(/C=N/NC(=O)c2cccc(NC(=O)c3ccccc3Cl)c2)cc1OC	11%	.	.	-71%	4µM*	-18%
O=C(O)C1CCC(CNc2c(NC3CCCCC3)c(=O)c2=O)CC1 (stereo not given)	.	.	.	0%	.	.
Cc1cc(C(=O)Nn2c(C3CCCCC3)nc3ccccc3c2=O)ccc1[N+](=O)[O-]	-7%	-5%	4	-16%[10 µM]	22µM*	?
Cc1nn(Cc2ccc(Cl)cc2)c(C)c1NC(=O)C(c1ccccc1)c1ccccc1	0%	0%	?	37%[10 µM]	0%	20%
N[C@@H](CO)C(=O)O	3%	-2%	.	?	1%	.
O=C(NCc1cccs1)c1ccccc1[N+](=O)[O-]	-9%	13µM*	?	-41%[10 µM]	8%	?
CCOc1cc(C2Nc3cccc4cccc(c34)N2)ccc1O	-13%	-26%	16	6%	20µM*	16%[9.22 µM]
COc1ccc(CCNC2CC(=O)N(C3CCCCC3)C2=O)cc1OC (stereo not given)	-5%	.	.	5%	-1%	0%
CCOc1ccc2nc(Cl)c(C3CC(c4ccccc4)=NN3C(=O)c3ccco3)cc2c1 (stereo not given)	4%	-22%	38	25%[10 µM]	13%	18%
COc1ccccc1NC(=S)NC(NC(=O)c1ccco1)C(Cl)(Cl)Cl (stereo not given)	48%	-21%	8	17%[10 µM]	14µM*	7%
